Reference: PubChem BioAssay (NCI)
This is part of a sample that, as a whole, favours compounds with a hit. Of some 83,000 tested, about 20% had one in any assay.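 Values shown are percent growth following 48 h exposure of cells in 96-well plates to a single concentration of compound; below 10 was considered active.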 Values without a mark were called inactive. Active and inactive are the calls of the source.

These compounds were tested on A549/ATCC NSCLC (assay: NCI-60 one-dose screen, 48 h (100 = growth as untreated, 0 = no growth, -100 = all killed)). Settings: 10 µM unless noted.
Procedure: Growth inhibition of the A549/ATCC human Non-Small Cell Lung tumor cell line is measured as a screen for anti-cancer activity. Cells are grown in 96 well plates and exposed to the test compound for 48 hours. Compounds are tested at a single concentration, which is 10^-5 M for most compounds. The reported endpoint is percent growth (GI% or GIPRCNT), where numbers from 0 - 100% represent growth inhibition, and numbers from -100% - 0 represent cell death. For example, a value of 40 represents 60% growth inhibition. A value of 0 means no net growth occurred over the course of the experiment. A value of -40 indicates 40% of cells at the beginning of the experiment died by the end of the experiment. A value of -100 means all cells are dead at the end of the experiment.
NCI-60 Human Tumor Cell Lines Screen was performed using the standard one-dose NCI protocol, which is described in more detail at https://dtp.cancer.gov/discovery_development/nci-60/default.htm.
Compounds with GIPRCNT values below 10 were considered active. Activity score was based on GIPRCNT using the following formula: […]
Score is 0 for GIPRCNT values of 100 or above, 50 for GIPRCNT values of 0, and 100 for GIPRCNT values of -100.
Work on `O=C(COc1cccc2cccnc12)Nc1ccc(C(=O)/C=C/c2ccc(Cl)cc2)cc1` yielded a growth of 85.4%.
`Cc1ccc(/C=C/CC(=O)Nc2ccc(C(=O)Nc3ccc(F)cc3N)cc2)cn1` was tested, and the growth was 69.2%.
`Nc1nc(-c2cccc([N+](=O)[O-])c2)c(N=Nc2cccc(Cl)c2)s1` showed a growth of 48.7%.
Compound `C#CCOc1ccc(C(Nc2cc(Cl)ccc2Cl)c2nnnn2C2CCCCC2)cc1` (stereo not given) has a growth of 80.5%.
In the case of `IP(CCCCCCCCCCSc1n(Cc2ccc3ccccc3c2)c(-c2ccccc2)c(-c2ccccc2)[n+]1Cc1ccc2ccccc2c1)(c1ccccc1)(c1ccccc1)c1ccccc1`, the growth is reported as -55% (active).
Compound `COc1ccc(-c2nnc(SCc3ccc(O)c4ncccc34)n2-c2ccccc2)cc1` has a growth of 26.4%.
`COc1cc2cc(Oc3ccc(NC(=O)Nc4cc(C(F)(F)F)cc(C(F)(F)F)c4)cc3)c(C)nc2cc1OCCN(C)C` gave a growth of 104%.
For `O=C(Nc1cccc(Cl)c1)Nc1nc2ccc(-c3cccc4ccccc34)cc2s1`, the growth was 36.9%.
`C=C(C)C(=O)O[C@H]1C[C@@]2(C)OC(=CC2=O)[C@H](C)[C@H](O)[C@H]2OC(=O)C(=C)[C@@H]21` was tested, and the growth was 94.7%.
`CCN1CCN(c2cc(C(=O)Nc3nc4ccc(Oc5ccnc(C(=O)NC)c5)cc4s3)cc(C(F)(F)F)c2)CC1` was tested, and the growth was 86.5%.
`NS(=O)(=O)c1ccc(Nc2nc(N/N=C/c3ccc([N+](=O)[O-])cc3)nc(Nc3ccccc3)n2)cc1` gave a growth of 96.9%.
Compound `O=S(=O)(Nc1ccc(-c2nc(-c3cccc(O)c3)c(-c3ccnc(Br)c3)[nH]2)cc1)c1ccccc1` has a growth of 51.5%.
Compound `CCOC(=O)C1=C(C)Nc2nc3ccccc3n2C1c1cccc(Br)c1` (stereo not given) has a growth of 80.7%.
`O=C(c1ccc(O)cc1)[C@@H]1[C@@H]2CCCN2[C@@]2(C(=O)N(C(=O)c3ccc(F)cc3)c3ccccc32)[C@H]1c1ccc(F)cc1` was tested, and the growth was 96.6%.
In the case of `CC(=O)Nc1nc2c(s1)C1=CC[C@H]3[C@@H]4CC[C@H](C(C)=O)[C@@]4(C)CC[C@@H]3[C@@]1(C)CC2`, the growth is reported as 51.7%.
`CCOC(=O)c1c(NCC(=O)Nc2cccc([N+](=O)[O-])c2)sc2c1CCCC2` was tested, and the growth was -13.8% (active).
For `NS(=O)(=O)c1ccc(Nc2nc(N/N=C/c3ccc(C(F)(F)F)cc3)nc(Nc3ccccc3)n2)cc1`, the growth was 27.6%.
For `COc1ccc(NC(=O)[C@H](C)NC(=O)OC(C)(C)C)cc1C(=O)Nc1cccc(-c2cc(=O)c3c(OC)c(OC)c(OC)cc3o2)c1`, the growth was 7.37% (active).
Compound `CCCCCCNC(=O)Oc1ccc(/C(=C(/C)c2ccccc2)c2ccc(OCCN(C)C)cc2)cc1` has a growth of 73.4%.
In the case of `O=C(NCCNc1cc(-c2cn(-c3ccccc3)nc2-c2cccc(O)c2)ccn1)Nc1ccc(Cl)c(C(F)(F)F)c1`, the growth is reported as 61.8%.
In the case of `O=C1c2cc(Br)ccc2-n2c1nc1cc(Br)ccc1c2=O`, the growth is reported as 67.1%.
`O=c1[nH]c(CCl)nc2c1cnn2-c1ccccc1` gave a growth of 98.6%.
Work on `C#C[C@]1(O)CC[C@H]2[C@@H]3CC=C4c5sc(Nc6cccc(Cl)n6)nc5CC[C@]4(C)[C@H]3CC[C@@]21C` yielded a growth of 18.5%.
`Oc1ccc(CSc2nnc(-c3cnccn3)n2-c2ccccc2)c2cccnc12` was tested, and the growth was 29.5%.
For `O=C1c2c(c3c4cccnc4[nH]c3c3ccc4ccccc4c23)C(=O)N1CCN1CCOCC1`, the growth was 55.4%.
`Nc1nc(N)c2c(n1)NC(c1ccc(Cl)cc1)CC(c1ccc(Nc3nc(NCCO)nc(Nc4ccc(Cl)cc4)n3)cc1)=N2` (stereo not given) showed a growth of 52%.
`O=S(=O)(Nc1ccc(-n2cnc3cc(-c4ccc(O)cc4)ccc32)cc1)C1CC1` showed a growth of 82.2%.
For `C=C(C)[C@@H]1CC[C@]2(C)[C@H](CC=C3[C@@H]4CC(C)(C)CC[C@]4(C(=O)NCC#CCN4CCN(C)CC4)CC[C@]32C)[C@@]1(C)CCC#N`, the growth was 52.9%.
With `COc1ccc(/C(C)=C(\c2ccc(Cl)cc2)c2ccc(OCCN)cc2)cc1` the growth was 88.9%.
With `Cc1cc2nc(C(Cl)Cl)nc(-c3ccco3)n2n1` the growth was 3.5% (active).
Work on `Cc1nn(-c2ccc(Br)cc2)c2nc(CCl)[nH]c(=O)c12` yielded a growth of 96.9%.
Work on `CC(C)(C)CC(C)(C)n1nnnc1C(Nc1ccccc1)c1cc2cccc3ccc4cccc1c4c32` (stereo not given) yielded a growth of 78.5%.
With `CCN(CC)Cc1c(-c2cccc(OC(F)(F)F)c2)[nH]c2ccc(N3CCCC3)cc2c1=O` the growth was 99%.
`C#CCOc1ccccc1C(Nc1ccccc1)c1nnnn1C1CCCCC1` (stereo not given) gave a growth of 96%.
`C=CCn1c(SCC(=O)Nc2cccc(C(=O)/C=C/c3cc(OC)c(OC)c(OC)c3)c2)nc2ccccc2c1=O` showed a growth of 80.2%.
`C/C(=C(/c1ccc(O)cc1)c1ccc(OCCN2CCCCCC2)cc1)c1ccccc1` gave a growth of 56.7%.
Work on `CCOC(=O)/C(F)=C/C1CC1CCc1cccc(C(F)(F)F)c1` (stereo not given) yielded a growth of 107%.
For `CCOC(=O)c1c(Nc2ccccc2)nn2c(-c3ccc(Br)cc3)ccnc12`, the growth was 56.4%.
`O=C(CCCCCCN1CC(=O)N2[C@@H](c3cc(F)cc(F)c3)c3[nH]c4ccccc4c3C[C@H]2C1=O)NO` showed a growth of 90.5%.
Compound `CCCC(=O)NC(c1cccnc1)c1ccc2c(C)ccnc2c1O` (stereo not given) has a growth of 16%.
